The full ranking holds about 33,000 sequences; the median of “E-score (-0.5 to 0.5)” is about -0.011, and the highest 2% start at about 0.28. Only a selection was taken, and the highest values are over-represented in it overall.
target: T1, Gcr1 (UniProt P07261); assay: PBM E-score (8-mer binding enrichment) (E-score (-0.5 to 0.5)); higher = stronger / more preferred TF binding; conditions: protein concentration: 100 nM; construct: GST-full length
T1 sequence: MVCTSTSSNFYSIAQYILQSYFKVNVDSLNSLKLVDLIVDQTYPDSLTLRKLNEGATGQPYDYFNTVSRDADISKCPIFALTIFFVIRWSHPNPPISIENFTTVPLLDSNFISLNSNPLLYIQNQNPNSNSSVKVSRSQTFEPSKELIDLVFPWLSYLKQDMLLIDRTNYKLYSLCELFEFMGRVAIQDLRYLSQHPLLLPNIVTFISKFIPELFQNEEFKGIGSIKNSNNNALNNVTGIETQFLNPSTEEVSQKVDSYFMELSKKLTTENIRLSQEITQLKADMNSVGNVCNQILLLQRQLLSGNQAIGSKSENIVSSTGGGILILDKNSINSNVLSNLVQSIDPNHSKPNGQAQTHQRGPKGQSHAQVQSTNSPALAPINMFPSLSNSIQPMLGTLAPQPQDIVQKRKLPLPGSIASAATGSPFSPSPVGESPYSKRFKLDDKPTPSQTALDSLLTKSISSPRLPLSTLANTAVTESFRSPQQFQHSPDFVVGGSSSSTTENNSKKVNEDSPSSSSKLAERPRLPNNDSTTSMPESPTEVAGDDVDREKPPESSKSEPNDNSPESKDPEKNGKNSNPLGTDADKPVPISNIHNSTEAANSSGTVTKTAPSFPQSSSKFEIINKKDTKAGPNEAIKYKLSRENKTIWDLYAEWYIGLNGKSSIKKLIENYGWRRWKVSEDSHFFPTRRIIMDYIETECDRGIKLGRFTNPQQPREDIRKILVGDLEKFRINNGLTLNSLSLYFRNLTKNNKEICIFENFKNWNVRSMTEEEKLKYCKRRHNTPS
Summary of the method: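 For each ungapped eight-base word taken together with its reverse complement, the Universal PBM Analysis Suite assigned an E-score. Binding data came from GST-tagged yeast transcription factors, applied at about 100-200 nM, on universal all-10-mer Agilent arrays made double-stranded by primer extension. Fluorescent anti-GST marked bound protein, and scans were normalised with masliner.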

| Sequence | PBM E-score |
| --- | --- |
| CGGGGCCC | 0.219 |
| CGTTCATA | -0.0211 |
| ATCCTGTA | 0.28 |
| CTGGGTGC | 0.244 |
| AGGAATCG | 0.294 |
| GGCTGCCA | 0.418 |
| AGGGCAGC | 0.0608 |
| CCTATTGC | -0.0151 |
| CCGGCGTA | -0.139 |
| AAGGAACC | 0.285 |
| AGTAGACT | -0.048 |
| ATGGCGTG | -0.0168 |
| CCGGCAGA | 0.0729 |
| CAAGCCAC | -0.124 |
| AAGTGGTG | 0.281 |
| GTCAGAAA | 0.0237 |
| AAAATAGC | 0.272 |
| AGGGAGCA | -0.171 |
| CCGGACGG | -0.116 |
| CAGGATGC | 0.446 |
| AACACCCA | -0.0911 |
| CGCCGCGC | 0.137 |
| TCAGCTGA | -0.106 |
| ACCCGCTC | -0.0223 |
| GATGCCGC | 0.267 |

| Sequence | PBM E-score |
| --- | --- |
| CTTATAAC | -0.0336 |
| CTGGCATA | 0.0454 |
| AGTGCCGA | -0.0356 |
| GAATGGCC | -0.116 |
| GACTGGCC | -0.151 |
| CCTTCCCC | -0.122 |
| CGGGCATC | 0.282 |
| GAGTCCAC | 0.257 |
| AGGAGTCC | 0.303 |
| AAGTGGCA | 0.238 |
| GAGGCGCA | 0.0503 |
| ATATTCCG | 0.131 |
| GCGCCTAC | 0.256 |
| GAAGAGAA | 0.0371 |
| CACGCCCA | -0.107 |
| CCTACGGC | -0.146 |
| GAGGTTCC | 0.269 |
| CGCCCTAG | 0.143 |
| TCCCCAAA | 0.226 |
| CCCTCAGC | -0.0815 |
| GCAGTGGA | 0.11 |
| ATACTATA | -0.0912 |
| AACGCCTC | -0.0454 |
| AGGAACCA | 0.203 |
| AGCGGGCA | -0.156 |

| Sequence | PBM E-score |
| --- | --- |
| CAACTTCC | 0.321 |
| GGCTGCCC | 0.272 |
| CAGGACGC | 0.412 |
| CCTTGGCC | -0.327 |
| CACATCCA | 0.0944 |
| CTGGATGA | 0.0353 |
| CCAGCTTC | 0.333 |
| CAAGCTAC | 0.108 |
| CAAGATTC | 0.122 |
| GGTGGTCA | -0.132 |
| ACCTATCC | 0.0168 |
| GTAGGAAC | 0.0386 |
| GCTAGCAC | -0.0767 |
| GAGGAATA | -0.146 |
| AGGTAGCC | 0.238 |
| CCAGCCAC | 0.0313 |
| CCACCCTA | 0.0045 |
| ATTTTAGG | 0.249 |
| GTAGTGGA | 0.285 |
| GATTAGGC | -0.0727 |
| AGGGCGCG | 0.194 |
| ACAGAAAA | -0.076 |
| AAGGAGGT | -0.0668 |
| AGGAATCC | 0.459 |
| GGAACCAC | 0.284 |

| Sequence | PBM E-score |
| --- | --- |
| CAACTTCG | 0.107 |
| GCTTCTAC | 0.301 |
| AGCAAAGG | -0.135 |
| CGCGCCTA | 0.258 |
| AAGTGGAA | 0.41 |
| AGAAAACC | -0.0435 |
| ATCCACTG | 0.0833 |
| GGACACTA | 0.0929 |
| AGATTCCG | 0.284 |
| ATAGCTGC | 0.285 |
| GTGACATA | 0.217 |
| ACTTCTCG | -0.0046 |
| AGAGGGAA | -0.176 |
| GATGCGCA | 0.134 |
| ATTCCAAT | 0.299 |
| CAAGAAGA | 0.354 |
| CCCATCAC | -0.136 |
| CGACGCCG | 0.349 |
| GCTATTTA | -0.162 |
| CCACCGCC | -0.0958 |
| ACGCAGCC | 0.304 |
| CGGCGCCC | 0.359 |
| AGCTTATG | 0.0485 |
| CGTATAAA | 0.32 |
| AGCGCCCG | 0.272 |

| Sequence | PBM E-score |
| --- | --- |
| CAGAAGCA | 0.0126 |
| GAGCGACA | -0.0391 |
| GTCCAGAA | 0.0699 |
| GAGTTTCA | -0.0957 |
| CAGCTGCC | 0.352 |
| ATGGATGG | -0.034 |
| ATGATACG | 0.107 |
| AGGACGCC | 0.453 |
| AGGCGTCG | -0.0284 |
| GTACAAAA | -0.0647 |
| CACGCACC | 0.0442 |
| CGGGCGCC | 0.421 |
| ACGGCGTC | 0.243 |
| AGGCGCAG | 0.157 |
| CCAGTAAG | 0.222 |
| ACGCCGGA | 0.0899 |
| AGTGGATC | 0.286 |
| GGGTGATA | 0.0068 |
| CTCCGGGA | 0.00075 |
| GGTTGACA | 0.0705 |
| GTGGAAGA | 0.172 |
| TCCACAAA | 0.288 |
| AGCGTCCC | 0.347 |
| AGGATCCA | 0.263 |
| GGACGTCA | -0.115 |

| Sequence | PBM E-score |
| --- | --- |
| GCATCCAA | 0.366 |
| CGGACACC | 0.0465 |
| TAAGAAGA | 0.243 |
| AAGCTTCG | 0.129 |
| ATTCCTGA | 0.299 |
| AAAGGGTG | -0.0719 |
| CCCAAATC | 0.238 |
| TAATGGCA | 0.295 |
| GGTTTGGA | 0.115 |
| AAGTTTGG | 0.179 |
| CCATCTAA | 0.0606 |
| CCCGAATA | 0.334 |
| CTTCCAGC | 0.123 |
| AAGTAGAA | 0.0726 |
| TATTAAAA | 0.243 |
| CATAGGCA | 0.0323 |
| AACGCCTA | -0.0917 |
| CGGAACGA | 0.0962 |
| CCACTTGA | 0.138 |
| ACTCACCC | -0.126 |
| CATTTACG | 0.0351 |
| ACTTTGCA | -0.0113 |
| AATAGCGC | 0.0793 |
| CGGATCAG | 0.11 |
| AGGCTTCA | -0.0957 |

| Sequence | PBM E-score |
| --- | --- |
| CTGATGGC | -0.068 |
| AAGGCGCC | 0.258 |
| ATGGAACA | -0.0319 |
| CCGGCGTC | 0.402 |
| CCAGAATC | 0.245 |
| CGCCGCAC | 0.0199 |
| ACTTTCAC | 0.0906 |
| GTAGGCCA | -0.106 |
| TCAGGCCA | -0.118 |
| GGCGGGAA | 0.0372 |
| GATTGGAA | 0.258 |
| ACATATCA | 0.129 |
| ACATCCAC | 0.133 |
| AGACGCAG | 0.0695 |
| CGGAAGTC | -0.00248 |
| ACCATTTA | 0.0518 |
| GGAACGGA | -0.0468 |
| GAGGGCGC | 0.114 |
| TGGATCCA | 0.317 |
| GGATTGAC | -0.0943 |
| CCGGTATA | 0.191 |
| GCGTCCAA | 0.372 |

— the supplement of paper PMC3334620
